Data on 51 molecules can be found in PubChem BioAssay AID602399 (Sanford-Burnham Center for Chemical Genomics, 2012).

The whole screen tested about 360,000 compounds, of which about 2,800 (0.78%) were called active. Shown is part of a subset that was picked to be rich in actives. Values without a mark were called inactive. No stated cut-off is given here; in the data, active means inhibition above about 26%; inactive means the rest.

The assay has as its system Nicotinate-nucleotide adenylyltransferase NadD (Staphylococcus aureus N315). The experiment in a line: inhibitors of S. aureus NadD, primary screen, biochemical, colorimetric, uHTS (AID 602399). The note with it: purified NadD enzyme, colorimetric absorbance read-out; at 20 µM; hits give high values.
In general, inhibition refers to the change of the read-out against control, counted positive when it falls. As for `CC(C)C[C@H]1CNC(=O)C(=O)N1C[C@H]1CCCN1C[C@H](Cc1ccc(O)cc1)N1C[C@H](CC(C)C)N(CC2CCCCCC2)C(=O)C1=O`, the inhibition is 23.7%.
The same measure for `CCOc1ccc2nc(C(=O)N3CCCC(C)C3)sc2c1` (stereo unspecified): -8.67%; for `COc1ccc(CC(=O)Nc2sc(Cc3ccccc3)c(C)c2C(N)=O)cc1`: -6.77%; for `COc1ccc2sc(-c3ccc(S(C)(=O)=O)cc3)c(C#Cc3cncn3C)c2c1`: 0.758%.
The same measure for `Cc1ccc(-n2c(SCC(=O)N/N=C/C=C/c3ccccc3[N+](=O)[O-])nc3ccccc3c2=O)cc1`: 35.1% (active); for `Cc1ccc(N2C(=O)S/C(=C/c3cn(C)c4ccccc34)C2=O)cc1`: 2.76%.
The same measure for `Cc1noc(C)c1COC(=O)c1cc2ccccc2cc1O`: -3.66%.
In the case of `Cc1cc(Cl)ccc1NNC(=O)c1snnc1C`, the inhibition was 1.86%.
Take `C=CCOc1cccc(C2C(C(=O)c3ccc(C)o3)=C(O)C(=O)N2c2nnc(C)s2)c1` (stereo unspecified): the inhibition is 12.2%.
The same measure for `CC(=O)N/C(=N/c1nc(C)cc(C)n1)Nc1ccc(F)cc1F`: -3.78%.
The same measure for `CCOc1ccc(CN2CCNC(=O)C2CC(=O)NCCCC2CCCC2)cc1` (stereo unspecified): 8.04%; for `CCOC(=O)c1ccccc1N1C(=O)C2Sc3[nH]c(=O)sc3C(/C=C/c3ccccc3)C2C1=O` (stereo unspecified): 42.2% (active).
The same measure for `O=C(COC(=O)C1CCCCC1)Nc1ccc([N+](=O)[O-])cc1`: -1.2%.
Regarding `Cc1c(C(=O)OC(C)C)sc(NC(=O)c2cccnc2)c1C#N`, the inhibition was 7.06%.
As for `CC(C)C(NC(=O)c1c(F)cccc1F)C(=O)NCc1ccncc1` (stereo unspecified), the inhibition is -4.3%.
The same measure for `COc1ccc(C(=O)c2c(C)c(CCC#N)n3ccccc23)c(OC)c1`: -8.39%; for `O=C(Cc1csc(Nc2nc(=S)[nH]c3ccccc23)n1)NCCCN1CCN(c2cccc(Cl)c2)CC1`: 43.9% (active).
Then `COC(=O)COc1ccc2c(c1C)O/C(=C\c1ccco1)C2=O`, with -6.79%; and `CC/C(=N\O)C(C)(C)/[N+]([O-])=C/c1ccc(Br)cc1`, with -4.93%; and `C[C@H]1CC[C@]2(O[C@@H](CCO)C[C@@H](O)[C@@H]2O)O1`, with 0.758%.
Take `O=C(NNc1c2ccccc2nc2ccccc12)c1cc2ccccc2cc1O`: the inhibition was 50.6% (active).
The same measure for `CC(C#N)(NC(=O)CN1CCN(S(=O)(=O)c2cc(C(F)(F)F)ccc2Cl)CC1)C1CC1` (stereo unspecified): -1.47%; for `Nc1ncnc2c1cnn2C1CC(O)C(CO)O1` (stereo unspecified): 4.49%; for `CCCCCCN1C[C@@H](O)[C@H](n2cc(COC(=O)c3ccccc3)nn2)C[C@@H]1c1ccc(Cl)cc1`: 7%.
The same measure for `COC(=O)/C=C\C(=O)Nc1cccc([N+](=O)[O-])c1`: 7.18%; for `CCc1[nH]nc(C(=O)N2CCCC(CO)(Cc3ccc(F)cc3F)C2)c1C` (stereo unspecified): 1.03%; for `C/C(=N\NC(=O)OC(C)(C)C)c1ccc[nH]1`: -6.93%.
The same measure for `CN1CCN(CC#CCC2(O)c3ccccc3-c3ccccc32)CC1`: -2.12%; for `Cc1cc(C(=O)CSc2nc(N)cc(=O)[nH]2)c(C)n1CCc1ccc(Cl)cc1`: 45.2% (active).
On to `COc1cc(C2c3cc4c(cc3C(O)C3COC(=O)C23)OCO4)cc(OC)c1OC` (stereo unspecified), for which the inhibition was 0.207%.
The same measure for `CCCCn1c(N)c(N(CCOC)C(=O)c2oc3ccc(OC)cc3c2C)c(=O)[nH]c1=O`: -3.15%; for `COc1ccc(C(=O)N2CCCC(C(=O)c3ccccc3OC)C2)cc1OC` (stereo unspecified): -7.22%.
The same measure for `NNc1cccc(C=Cc2ccccc2)cc1=O`: 33.2% (active); for `Cc1cc(C)c2c(c1)cc(C)c1nnc(SCC(=O)Nc3cc(C)on3)n12`: 0.406%; for `Cc1noc(C)c1S(=O)(=O)Nc1ccc(C(=O)N2CCN(c3ccc(F)cc3)CC2)cc1`: 10.7%.
The same measure for `O=C(NCCCn1ccnc1)/C(=C\c1ccccc1F)NC(=O)c1ccccc1`: -0.605%; for `CNC(=O)c1ccc(CN(C)C(=O)c2cc(C3CC3)nc3c2cnn3C(C)C)cc1`: 2.58%; for `COC(=O)CCCC1=CC2=C(c3ccccc3)C(=O)C(C)(OC(=O)C3CCCC3)C(=O)C2=CN1c1ccc(OC)cc1` (stereo unspecified): 6.8%.
Regarding `CCCn1c(C)cc(-c2csc(NC(=O)CCc3nc4ccccc4c(=O)[nH]3)n2)c1C`, the inhibition is 47.6% (active).
The same measure for `O=C(O)CCN(Cc1ccccc1)S(=O)(=O)c1c(Cl)cccc1Cl`: -4.97%; for `CNC(=O)C1CCN(S(=O)(=O)c2c(C)noc2/C=C/c2cccc(C)c2)CC1`: -4.39%; for `CCCCc1cc(=O)oc2c(C)c(OCC(=O)N3CCC(C(N)=O)CC3)ccc12`: -1.4%.
On to `Cc1ccc(Cl)cc1N1CCN(C(=O)c2cccc3c(=O)c(C)c(-c4ccccc4)oc23)CC1`, for which the inhibition is 4.56%.
Consider `COc1ccccc1C(=O)NCC(=O)OCC(=O)Nc1nnc(-c2ccccc2)o1`, for which the inhibition was 10.3%.
The same measure for `O=C(Nc1ccc(S(=O)(=O)Nc2nccs2)cc1)c1cc(=O)[nH]c2ccccc12`: -0.912%; for `C=C1c2cccc(OC)c2O[C@H](C(=O)OCC)[C@@H]1CCCCCC`: 52.4% (active).
The same measure for `O=C(NCCCCc1ccccc1)C1CC(c2ccc([N+](=O)[O-])cc2)=NO1` (stereo unspecified): -8.64%; for `CCCCCCC(=O)Nc1nc(C)c(-c2csc(Nc3cc(Cl)ccc3OC)n2)s1`: 33% (active).
The same measure for `O=c1oc(-c2ccco2)nc2sc3c(c12)CCCCC3`: -5.51%; for `CCOc1ccc2nc(NCCNC(=O)C(C)(C)C)c(C)cc2c1`: -13.1%.
Consider `Cc1c(Cl)c([N+](=O)[O-])nn1Cc1ccc(C(=O)N/N=C\c2cc(Cl)ccc2O)o1`, for which the inhibition was 35.1% (active).
